Assay outcomes from PubChem.
hNpr1 antagonist: Natriuretic polypeptide receptor (hNpr1) antagonism - Primary qHTS; actives 1.6% (n = 76,000); Atrial natriuretic peptide receptor 1 (Homo sapiens), P16066; HEK293 hNpr1 GloSensor cGMP, ANP-stimulated luminescence; Potency, µM (doses to about 46.3 µM), without a hit: at the top dose activity change, negative = inhibition, actives largely listed as inhibitors; calls by dose curve; also: nearly all actives have a fitted effect of over 60% in size
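Compound pre-incubated 30 min at room temperature on GloSensor-loaded HEK293 cells stably carrying hNpr1 and the pGS-40F cGMP biosensor. Stimulation uses hNppA at 0.1 nM final; luminescence is taken at baseline and 20 min post-agonist.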
FLuc inh: Firefly luciferase inhibition profiling of diverse chemical library using quantitative high-throughput screening; Luciferin 4-monooxygenase (Photinus pyralis), P08659; purified P. pyralis luciferase, luminescence, biochemical; Potency, µM (highest dose often 115 µM), usual class: inhibitors; actives 2.5% (n = 76,000); AID 1347043, 2019; also: nearly all actives have a fitted effect of over 65% in size
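FLuc 10nM, D-luciferin 10uM, ATP 10uM, Mg acetate 10mM, Tris acetate pH 7.5, Tween/BSA; cpd qHTS; enzyme added last; CCD luminescence.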
GPT2 inh: Primary qHTS assay for inhibitors of Glutamate pyruvate transaminase 2 (GPT2); AID 1671188, 2021; actives 0.25% (n = 100,000); Potency, µM (titrated, usually from 57.7 µM), for the others: at the highest dose activity change, negative = inhibition, hits mostly inhibitors; Recombinant GPT2, coupled pyruvate oxidase/HRP Amplex Red fluorescence; also: nearly all actives have a fitted effect of over 60% in size
Target sequence (Q8TD30 whole entry, looked up): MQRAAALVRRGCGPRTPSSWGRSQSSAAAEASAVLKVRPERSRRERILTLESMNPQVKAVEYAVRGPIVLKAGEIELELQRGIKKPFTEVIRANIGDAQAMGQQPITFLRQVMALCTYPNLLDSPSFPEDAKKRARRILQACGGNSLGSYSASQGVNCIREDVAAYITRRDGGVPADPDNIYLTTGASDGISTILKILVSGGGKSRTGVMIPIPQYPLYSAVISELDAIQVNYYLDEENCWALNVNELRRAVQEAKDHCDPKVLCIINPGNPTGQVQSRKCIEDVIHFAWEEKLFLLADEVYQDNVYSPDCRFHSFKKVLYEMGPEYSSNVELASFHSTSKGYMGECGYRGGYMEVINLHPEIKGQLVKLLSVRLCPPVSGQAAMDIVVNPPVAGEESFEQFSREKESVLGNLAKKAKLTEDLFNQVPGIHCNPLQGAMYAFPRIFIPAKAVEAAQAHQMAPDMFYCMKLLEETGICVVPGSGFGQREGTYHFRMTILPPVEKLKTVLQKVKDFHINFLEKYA
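Fluorescence of coupled pyruvate oxidase/HRP/Amplex Red system (50uM Amplex, 30 min, dark) reports pyruvate formed by GPT2. Enzyme reaction: 10ng/uL GPT2, 2mM L-alanine, 250uM a-KG, 30 min room temperature, pH 7.5; 50uM AOA control.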
HEK cytotox: Cytotoxic Profiling in HEK 293 Cell Line of Diverse Libraries Using Quantitative High-Throughput Screening; Potency, µM (doses to about 115 µM), without a hit: top-dose activity change, negative = cytotoxicity, usual class: inhibitors; actives 6.6% (n = 94,000); HEK 293 viability, ATP luminescence (CellTiter-Glo), 48-72 h; also: nearly all actives have a fitted effect of over 60% in size
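CellTiter-Glo luminescence (cellular ATP) was read after 48 or 72 hr of compound exposure at 37 degree Celsius. Cells were HEK 293 plated at 250 cells/well.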
NIH3T3 tox: Cytotoxic Profiling in NIH 3T3 Cell Line of Diverse Libraries Using Quantitative High-Throughput Screening. NIH 3T3 viability, CellTiter-Glo ATP luminescence, 48-72 h. Potency, µM (highest dose often 96.7 µM), without a hit: top-dose activity change, negative = cytotoxicity, hits mostly inhibitors. actives 4.3% (n = 94,000). AID 1345082, 2018; also: nearly all actives have a fitted effect of over 55% in size
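Cytotoxicity is measured as loss of cellular ATP: NIH 3T3 cells (400/well) are exposed to compound for 48 or 72 hr at 37 °C, then CellTiter-Glo luminescence is imaged after 10 min at room temperature.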
Active calls of the source: *; i = inactive; ? = inconclusive; · = no result given; [ ] = another dose, or the depositor's remark. Only some compounds are listed: those with a hit (about 10% of all), similar ones and a draw of the others. Unless noted, calls follow the shape of the dose curve; as a rule, active = well fitted curve in the direction sought with a large enough effect; inconclusive = small, poorly fitted or top-dose-only effect, or another doubt; inactive = no such curve, though single readings can be large; an effect the other way counts as inactive or inconclusive. % is scaled to controls: 0 for no effect and ±100 for the full control effect; potency is read from the fitted curve at half-maximal effect.

SMILES | hNpr1 antagonist | FLuc inh | GPT2 inh | HEK cytotox | NIH3T3 tox
CN(C)C(=O)c1nc2cccnc2n(CCc2ccccc2)c1=O | · | · | -2.3%[88.5 µM] | -0.1%[172 µM] | 1.7%[138 µM]
O=C(c1cccc(Cl)c1)N1CCC(n2cc(-c3nc(-c4ccccc4)no3)nn2)C1 (configuration not stated) | -15.8% | ? | i | 39.8µM* | ?
COc1ccc(Nc2nccc3c(=O)cc(-c4cn[nH]c4)oc23)cc1OC | -12.1%[70.6 µM] | i | -0.1%[88.5 µM] | ? | ?
O=C(c1cn[nH]c1-c1ccc(F)cc1)N1CCC(OCCOc2ccccc2)CC1 | · | · | 4.0% | 50.1µM* | ?
CCc1[nH]c2c(CNC(=O)c3n[nH]c4c3CCC4)cc(C)cc2c1C | -17.1% | i | -12.7%[11.5 µM] | 35.5µM* | 35.5µM*
CC(=O)N1CCCN(C(=O)[C@@H]2Cc3cn(C)c4cccc(c34)[C@H](CC(C)C)N2)CC1 | 0.8%[70.6 µM] | i | -10.0%[88.5 µM] | -2.0%[172 µM] | 0.8%[138 µM]
O=C(NC1CCCCCC1)C1CCc2nnc(CN[S+](=O)([O-])c3ccccc3Cl)n21 (configuration not stated) | · | · | i | -5.9% | -24.1%
CC(C)CNC(=O)c1cc(C2CC2)nc2c1c(C1CCCN1)nn2-c1ccccc1 (configuration not stated) | · | · | 0.1% | 22.4µM* | 17.8µM*
O=C(Nc1ccccc1F)NC1CCN(Cc2cccc(-c3ccc(F)c(F)c3)c2)CC1 | · | · | · | ? | 11.2µM*
O=C(NC1CC1)c1ccccc1OCC1CCCN(C2CCCCC2)C1 (configuration not stated) | -11.7% | i | ? | ? | -23.7%
COc1ccc(-c2ccc3ncc(Nc4cccc(N[S+](C)(=O)[O-])c4)n3n2)cc1OC | -1.9% | 39.8µM* | ? | ? | ?
Cn1c(C(=O)NC(C)(C)C)cc2c1CCN(Cc1ccc(F)cc1)C2 | 0.9% | ? | -6.1% | ? | -7.8%
FC(F)(F)c1cccc(C2=NOC3(CCN(Cc4ccccc4)C3)C2)c1 (configuration not stated) | · | · | ? | 44.7µM* | ?
Cc1nn(-c2ccccc2)c2c1C(C1CC1)N(C1CN(C(=O)c3ccc(F)cc3)C1)C2=O (configuration not stated) | · | · | · | 44.7µM* | ?
Cc1nc(-c2ccccc2)n(CC(=O)Nc2ccc(Cl)cc2)c(=O)c1CCO | -17.6% | i | i | ? | -29.2%
CCC1Oc2ccc(NC(=O)c3ccccc3F)cc2CN(Cc2ccc3c(c2)OCO3)C1=O (configuration not stated) | -4.8% | i | -5.7% | ? | ?
CCOc1cc(C(=O)N2CCC(Cc3nc(-c4ccc(F)cc4)no3)CC2)cc(OCC)c1OCC | ? | i | -14.5% | 35.5µM* | 31.6µM*
COc1ccccc1-c1cnc(Nc2ccc(CN3CCN(C)CC3)cc2)c2c1CCO2 | -10.5%[70.6 µM] | ? | 2.7%[88.5 µM] | 35.5µM* | 25.1µM*
c1ccc(CN2CCC[C@H]2c2nc(-c3ccnc(N4CCOCC4)c3)no2)cc1 | -24.5%[70.6 µM] | i | i | 89.1µM* | ?
Cc1cnc(C2CC2)n1C1CCN(S(=O)(=O)c2ccc3c(c2)OCCO3)CC1 | · | · | i | ? | ?
O=C1NCc2ccccc2CC12CCCN2Cc1ccc(F)cc1 (configuration not stated) | · | · | -17.2% | -3.7% | 1.4%
N#Cc1cccc(C(=O)Nc2ccc3c(N4CCOCC4)ncnc3c2)c1 | -2.5% | i | -0.9% | ? | ?
Cc1ccccc1NC(=O)c1cnc2c(c1)N(Cc1ccccc1)CCC2 | -0.3%[70.6 µM] | i | -3.2%[88.5 µM] | ? | ?
CCN1CCN(CC(=O)NCc2ccc3[nH]c(-c4ccc(F)cc4)c(C)c3c2)CC1 | 0.0% | ? | -6.5% | 17.8µM* | 22.4µM*
COCCCN(CCC(=O)NCCc1ccccc1)C(=O)c1cc(C)oc1C | -1.8% | i | 3.1% | ? | ?
SMILES | hNpr1 antagonist | FLuc inh | GPT2 inh | HEK cytotox | NIH3T3 tox
CCCN1C(=O)Cc2ccccc2C1C(=O)NCc1ccc(F)c(Cl)c1 (configuration not stated) | -25.1% | i | i | ? | ?
CCNC(=O)C1CCCN(S(=O)(=O)c2ccccc2)CCC(=O)NCC1 (configuration not stated) | 3.3% | i | i | i | i
Cc1ncccc1C(=O)N1CCC(Oc2cnc3c(ccn3-c3cncnc3)c2)CC1 | 1.4%[70.6 µM] | i | 4.1%[88.5 µM] | -12.6%[172 µM] | 70.8µM*
O=C(Nc1nc2c(s1)CCC2)C1CC(=O)N(c2n[nH]c3cccc(F)c23)C1 (configuration not stated) | 0.5% | i | i | 44.7µM* | ?
COc1ccc(CNC(=O)c2noc(-c3ccc4c(c3)OCO4)n2)cc1 | 3.0% | 31.6µM* | i | ? | ?
COc1ccc(CN2Cc3cc(NC(=O)c4ccccc4F)ccc3OC(C)C2=O)c(OC)c1 (configuration not stated) | -2.1% | i | 4.1% | 35.5µM* | ?
CNC(=O)C1CCN(C(=O)c2ccc(-c3cccc(OC)c3)cc2)CC1 | · | · | -2.1% | ? | -10.2%
COc1ccc(-n2nc(C)c([C@@H]3C=C[C@@H](NC(=O)NC4CCCCC4)C3)c2C)cc1 | 22.4µM* | ? | -1.9%[88.5 µM] | ? | ?
Cc1noc2c(NC3CCN(C)CC3)cc(-c3ccc(Cl)cc3)nc12 | 1.2%[70.6 µM] | i | -8.9%[88.5 µM] | 35.5µM* | 10µM*
Cc1cccc(CN2C[C@@H](F)[C@@H](OCc3nc4ccccc4[nH]3)C2)n1 | 4.8%[70.6 µM] | i | i | ? | -28.5%[174 µM]
COc1ccc(C(=O)Nc2ccc3c(c2)CN(Cc2ccc(OC)cc2OC)C(=O)CO3)cc1 | -2.4% | ? | 0.4% | ? | ?
Cc1ccccc1CN1CCc2nc(C(=O)N3CCOCC3)oc2CC1 | ? | ? | i | ? | ?
COc1ccc(-c2cnc(Nc3ccc(CN4CCN(C)CC4)cc3)c3c2CCO3)cn1 | -15.4%[70.6 µM] | ? | i | ? | 28.2µM*
CCC1(O)CCC12CCN(C(=O)COc1ccc(F)cc1)CC2 (configuration not stated) | · | · | i | -3.5% | -23.6%
COc1ccc(C(=O)N2CC(Cn3c(C)cnc3-c3ccncc3)C2)cn1 | · | · | 4.1% | i | -4.0%
CCn1c2ccccc2c2cc(C(=O)N3C[C@@H](Oc4ccccc4)C[C@@H]3C(=O)NC)ccc21 | -14.2% | ? | i | 35.5µM* | ?
Cc1ccc(CN2CC[C@H](c3nc4cc(C)ccc4o3)C2)cc1 | 0.0%[70.6 µM] | 44.7µM* | -3.6%[88.5 µM] | ? | ?
